In PubChem BioAssay AID1347431 (National Center for Advancing Translational Sciences (NCATS), 2020):
Fewer than 10 of roughly 1,200 compounds were called active. Not all results are given here. Values without a mark were called inactive. Calls come from the whole dose curve; as a rule, active = well fitted curve in the direction sought with a large enough effect; inconclusive = small, poorly fitted or top-dose-only effect, or another doubt; inactive = no such curve, though single readings can be large or run the other way.

Assay: Confirmatory qHTS assay for inhibitors of Activation Induced Cytidine Deaminase (AID): UDG signals; note: 0% is about no effect
Details: UDG coupled enzyme activity counter-screen; series mostly up to 115 µM; activity change, negative = inhibition: at the top concentration
Description: Assay Provider (PI) Patricia Gearhart Ph.D.
National Institute on Aging
National Institute of Health (NIH), Bethesda, MD
Assay Provider (PI) Rahul Kohli Ph.D.
Perelman School of Medicine
University of Pennsylvania, Philadelphia, PA
Activation-Induced Deaminase (AID) is a cytosine deaminase which converts cytosine into uracil within stretches of ssDNA. The presence of uracil in DNA initiates a cascade of mutagenic DNA repair to introduce point mutations and DNA double strand breaks. Specific targeting of AID to the immunoglobulin heavy chain loci (Igh) promotes mutagenesis in the antibody variable region for somatic hypermutation (SHM) or switch regions leading to class switch recombination (CSR). However, AID also plays a role in accumulating unnecessary mutations across the genome. Mis-targeting of AID results in the initiation of tumor development and leads to greater drug resistance among cancer cells when continually expressed. To identify an AID inhibitor, a small molecule library will be screened in collaboration with NCATS core facility at NIH. To confirm biological function, inhibitors will be examined in an in vitro murine B-cell activation assay and subsequent secondary validation screens. Top molecules will be further screened to identify inhibitory efficacy against a wild type primary splenocytes assay. Using these approaches, we hope to identify a small molecule with great efficacy and low toxicity for use as a molecular probe to further characterize AID's intricacies, or even as a therapeutic.
A FRET based analysis of cytosine deamination, was developed to identify potential inhibitors of AID catalytic activity. This screen has two signal output, Read 1 evaluates the AID inhibition response. The second readout (Read 2) evaluates UDG response and is uses as a counterscreen to exclude false positive inhibitors. Inhibition in AID and inactivity in the UDG signal is the desired outcome for this assay.
SEQUENCE No. (e.g., 1, 2, 3, etc.); […] (e.g., Cells, Incubation, Reagent, etc.); VALUE; DESCRIPTION
1a; Reagent; 3 uL; [4/3x] 1 uM AID/2.67 U/mL UDG
1b; Reagent; 3 uL; 2 U/mL UDG
1c; Reagent; 3 uL; 1 uM AID
2a; Compound; 46 nL; Follow-up plates (0.64 uM - 10 mM)
2b; Control; 46 nL; ATA ([…] - 10 mM)
3; Time; 10 min; incubation at room temperature
5; Time; 4 hr; incubation at room temperature
6; Reagent; 4 uL; [2x] 250 mM NaOH
7; Time; 15 sec; centrifuge at 1000 rpm
8; Time; 30 min; incubation at room temperature
9a; Detection; fluorescence (Read 1: AID); EnVision (PerkinElmer) plate reader, 540 excitation and 590 emission filters
9b; Detection; fluorescence (Read 2: UDG); EnVision (PerkinElmer) plate reader, 560 excitation and 665 emission filters
NOTES (numbers refer to sequence above)
1a; Reagents were dispensed in a medium-binding black solid-bottom Greiner plates (789176F) using a BioRptr liquid dispenser. Dispense 3 uL of [4/3x] 1 uM AID (provided by Kohli lab) and [4/3x] 2 U/mL UDG (NEB M0280L) into columns 1, 2, 5 to 48.
1b; Dispense 3 uL of [4/3x] 2 U/mL UDG into column 3.
1c; Dispense 3 uL of [4/3x] 1 uM AID into column 4.
2a; Compound (7-points [uM]: 0.64; 3.2; 16; 80; 400; 2,000; 10,000; […]) double pin-transferred (Dip Factor = 2) using the Kalypsys (Wako USA) pintool equipped with a 1536 pinhead for a final concentration range of 7.32 nM - 114 uM.
2b; 10 mM Aurintricarboxylic Acid (Sigma A1895) (ATA, 8-point, n = 2, 1:2.5 dilution in column 2) double pin-transferred (Dip Factor = 2) using the Kalypsys (Wako USA) pintool equipped with a 1536 pinhead for a [final] range of 186 nM - 114 uM.
3; Room temperature incubation.
4; Dispense 1 uL of substrate mixture from the Kohli lab [4x] […] DJC20 and [4x] 250 nM DJC23 into columns 1 to 48 .
5; Room temperature incubation.
6; Dispense 4 uL of substrate mixture [2x] 250 mM NaOH into columns 1 to 48.
7; Centrifugation step to remove bubbles.
8; Room temperature incubation
9a; Fluorescence signal (column label AID) was read using the EnVision plate reader. […]

Row | Compound | activity change, negative = inhibition
1 | O=C(c1cccn1-c1nnc(N2CCCCC2)s1)N1CCN(c2ccc(Cl)cc2)CC1 | -13.6%
2 | Cc1ccc(Cl)cc1N1CCN(C(=O)c2ccc3c(c2)N(Cc2ccccc2)CCS3)CC1 | 10.8%
3 | COc1ccc(-c2coc3c2c(C)cc2oc(=O)c(CC(=O)O)c(C)c23)cc1 | -15.3%
4 | CCCc1cc(=O)n2[nH]c(NC(=O)c3ccc(C(C)(C)C)cc3)nc2n1 | 14.5%
5 | Cc1ccccc1C(=O)Nc1ccc(C(=O)OCc2cc(=O)n3c4c(sc3n2)CCCC4)cc1 | -1.88%
6 | Cc1ccc2c(C)c(C(=O)NCC(c3ccc(Cl)cc3)N3CCOCC3)oc2c1 (configuration not stated) | -1.8%
7 | CCOC(=O)c1c(C)oc2nc(C)nc(N3CCN(c4ccccc4F)CC3)c12 | -3.63%
8 | CCN(CC)C(=O)c1ccc2c(c1)N(Cc1c(F)cccc1Cl)C(=O)c1ccccc1S2 | 0.172%
9 | COc1ccc(-c2nn3c(-c4ccccc4C)nnc3c3ccccc23)cc1 | -9.22%
10 | COc1ccc(CCNC(=O)CSc2cn(CCNC(=O)c3cccc(C(F)(F)F)c3)c3ccccc23)cc1OC | -4.31%
11 | CCOCCCn1c(=N)c(C(=O)NC(C)c2ccccc2)cc2c(=O)n3cccc(C)c3nc21 (configuration not stated) | -12.7%
12 | COc1ccc(CNc2oc(-c3ccc(COc4ccccc4C)o3)nc2C#N)cc1 | -3.1%
13 | Cc1ccc(Cl)cc1N(C)C(=O)c1sc2nc3n(c(=O)c2c1C)CCCC3 | -5.4%
14 | COc1cc2c(=O)c(S(=O)(=O)c3ccc(C)cc3)cn(Cc3cccc(C)c3)c2cc1OC | -3.74%
15 | O=C(Nc1cc(-c2ccccc2)sc1C(=O)O)c1cccc(F)c1 | -3.22%
16 | C=Cc1ccc(CN2C(=O)N(c3ccc(C)c(C)c3)S(=O)(=O)c3ccccc32)cc1 | -4.6%
17 | O=S(=O)(NCCc1nnc2ccc(SCc3ccc(Cl)cc3Cl)nn12)c1ccccc1 | -1.19%
18 | COc1ccc(-c2cc3ncc(C(=O)c4cc([N+](=O)[O-])ccc4O)cn3n2)cc1 | 4.06%
19 | Cc1c(C(=O)N(C)c2ccccc2)sc2nc(-c3ccc(F)cc3)cn12 | -7.95%
20 | CCOc1ccc2nc(Cl)c(C3CC(c4ccc(C)cc4)=NN3C(=O)CCC(=O)O)cc2c1 (configuration not stated) | 4.17%
21 | COc1ccccc1-c1nn(CCC(=O)Nc2ccc(C)cc2)c2nc(C)cc(C)c12 | -6.55%
22 | Cc1ccc(C)c(N2CCN(C(=O)c3cnn(C(C)(C)C)c3C3CCN(C(=O)OC(C)(C)C)CC3)CC2)c1 | -6.07%
23 | COc1cc2c(cc1OC)C(COc1ccc(F)cc1)N(C(=O)c1cccc(F)c1)CC2 (configuration not stated) | -11.3%
24 | COc1ccc(OC)c(NC(=O)Cn2c(=O)cc(-c3ccccc3)c3c(C)nn(C)c32)c1 | 7.45%

Row | Compound | activity change, negative = inhibition
25 | Cc1nc2c(C(=O)NCc3ccccc3)c[nH]n2c(=O)c1Cc1ccccc1Cl | 4.49%
26 | CCCCCSc1nnc2c(n1)OC(CC)Nc1ccc(Br)cc1-2 (configuration not stated) | 6.46%
27 | CCCCN(CCCC)C(=O)c1cc2c(=O)n3cccc(C)c3nc2s1 | -1.48%
28 | CCOc1ccc(C(=O)/C=C/c2cn(CC(O)CN3CCCCCC3)c3ccccc23)cc1 (configuration not stated) | -4.79%
29 | CCCc1nc2ccccc2n2c(-c3ccccc3)c3c(=O)n(C)c(=O)n(C)c3c12 | -2.27%
30 | CCCN1CCN(CCCNC(=O)c2cc3c(Cl)nc4ccccc4c3s2)CC1 | 12.3%
31 | COc1ccc(CSc2nc3ccncc3n2Cc2nc(-c3ccc(OC)c(OC)c3)oc2C)cc1 | 3.79%
32 | COc1ccc(Cn2cc(C(=O)c3ccc(C)c(C)c3)c(=O)c3ccccc32)cc1 | -4.47%
33 | Cc1ccccc1NC(=O)c1c(NC(=O)C(F)(F)F)sc2c1CCCCC2 | 6.21%
34 | O=S1(=O)c2ccccc2N(Cc2ccc(Cl)cc2)c2ccccc21 | 3.98%
35 | Cc1cccc(Cn2c(SCc3ccc(C(=O)N4CCCCCC4)cc3)nc3ccncc32)c1 | 1.99%
36 | COCCc1nn2c(=O)cc(COC(=O)c3ccc(C(C)(C)C)cc3)nc2s1 | 6.29%
37 | CCN(c1cccc(C)c1)S(=O)(=O)c1nnc(NC(=O)c2ccccc2Cl)s1 | 0.737%
38 | COc1ccccc1N1CCN(C(=O)c2cc3c(-c4ccccc4F)nn(C)c3s2)CC1 | -3.23%
39 | CCOc1cccc(C(=O)N(Cc2ccc(F)cc2)Cc2ccco2)c1 | -7.98%
40 | CCOc1ccc(CCNc2ncnc3onc(-c4ccc(Cl)cc4)c23)cc1OCC | -4.41%
41 | Cc1cc(OCCCSc2nc(-c3ccc(C(C)(C)C)cc3)nc3cc(=O)[nH]n23)ccc1Cl | -3.24%
42 | CCOc1ccc(Nc2c(S(=O)(=O)c3ccc(C)cc3)cnc3ccc(OC)cc23)cc1 | -6.81%
43 | CCn1cc2nc(SCc3cccc(C(F)(F)F)c3)n(CCc3ccccc3)c(=O)c2n1 | -6.4%
44 | CCCCOc1ccc(C(=O)Nc2ccc(S(=O)(=O)Nc3nc(C)cc(C)n3)cc2)cc1 | 5.37%
45 | O=C(O)c1c(-c2ccccc2)oc2ccc(OCc3c(F)cccc3Cl)cc12 | -5.79%
46 | O=C1c2ccccc2C(=O)C1(c1ccccc1)N1CCN(c2cccc(C(F)(F)F)c2)CC1 | 4.62%
47 | CC(=O)N1CCc2c(sc3c2c(=O)n(Cc2ccccc2)c(=O)n3Cc2cccc(Cl)c2)C1 | -4.28%
